Reference: PubChem BioAssay AID1159580 (chemical genetic matrix, 2015)
Hit rate of the full screen: of about 5,500 compounds, about 2,000 (36%) were called active. Another 18% or so got no clear call; they are omitted. Cut-off read from the data, not from the text of the source: active = normalized growth mostly below about 0.91 (no sharp cut-off); inconclusive = no clear call, values can overlap the other calls; inactive = mostly above about 0.92. This is one part of the list.

Assay: chemical genetic growth profiling, strain panel (AID 1159580);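 note: tested at 20 µM; growth read once vehicle control cultures reached saturation at 30 °C; 1 = growth at the plate median or of vehicle wells; lower values mean less growth of the strain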
Conditions: S. cerevisiae deletion strains, growth OD
[1] = locus YAL021C, strain ccr4, stronger effect = lower value
[2] = locus YAL026C, strain drs2, stronger effect = lower value
[3] = locus YAL030W, strain snc1, stronger effect = lower value
[4] = locus YBL061C, strain skt5, stronger effect = lower value
[5] = locus YBR009C, strain hhf1, stronger effect = lower value
[6] = locus YBR023C, strain chs3, stronger effect = lower value
[7] = locus YBR171W, strain sec66, stronger effect = lower value
[8] = locus YBR231C, strain swc5, stronger effect = lower value
[9] = locus YBR279W, strain paf1, stronger effect = lower value
[10] = locus YCL011C, strain gbp2, stronger effect = lower value
[11] = locus YCL016C, strain dcc1, stronger effect = lower value
[12] = locus YCL061C, strain MRC1, stronger effect = lower value
[13] = locus YCL069W, strain vba3, stronger effect = lower value
[14] = locus YCR088W, strain abp1, stronger effect = lower value
[15] = locus YDL005C, strain med2, stronger effect = lower value
[16] = locus YDL040C, strain nat1, stronger effect = lower value
[17] = locus YDR001C, strain nth1, stronger effect = lower value
[18] = locus YDR069C, strain doa4, stronger effect = lower value
[19] = locus YDR137W, strain rgp1, stronger effect = lower value
[20] = locus YDR159W, strain sac3, stronger effect = lower value
[21] = locus YDR297W, strain sur2, stronger effect = lower value
[22] = locus YDR334W, strain swr1, stronger effect = lower value
[23] = locus YDR335W, strain msn5, stronger effect = lower value
[24] = locus YDR392W, strain spt3, stronger effect = lower value
[25] = locus YEL003W, strain gim4, stronger effect = lower value
[26] = locus YEL037C, strain rad23, stronger effect = lower value
[27] = locus YEL061C, strain CIN8 (second series), stronger effect = lower value
[28] = locus YER015W, strain faa2, stronger effect = lower value
[29] = locus YER016W, strain bim1, stronger effect = lower value
[30] = locus YER111C, strain swi4, stronger effect = lower value
[31] = locus YER155C, strain BEM2 (second series), stronger effect = lower value
[32] = locus YFR010W, strain ubp6, stronger effect = lower value
[33] = locus YGL167C, strain pmr1, stronger effect = lower value
[34] = locus YGL173C, strain kem1, stronger effect = lower value
[35] = locus YGL227W, strain vid30, stronger effect = lower value
[36] = locus YGL240W, strain doc1, stronger effect = lower value
[37] = locus YGL253W, strain hxk2, stronger effect = lower value
[38] = locus YHR013C, strain ard1, stronger effect = lower value
[39] = locus YHR027C, strain rpn1, stronger effect = lower value
[40] = locus YHR030C, strain SLT2, stronger effect = lower value
[41] = locus YHR079C, strain IRE1, stronger effect = lower value
[42] = locus YHR142W, strain chs7, stronger effect = lower value
[43] = locus YJL092W, strain hpr5, stronger effect = lower value
[44] = locus YJL095W, strain BCK1 (second series), stronger effect = lower value
[45] = locus YJL095W, strain BCK1, stronger effect = lower value
[46] = locus YJL115W, strain asf1, stronger effect = lower value
[47] = locus YJL129C, strain trk1, stronger effect = lower value
[48] = locus YJL154C, strain vps35, stronger effect = lower value
[49] = locus YJL164C, strain tpk1, stronger effect = lower value
[50] = locus YJL166W, strain qcr8, stronger effect = lower value
[51] = locus YJL187C, strain SWE1, stronger effect = lower value
[52] = locus YJR066W, strain TOR1, stronger effect = lower value
[53] = locus YKL160W, strain elf1, stronger effect = lower value
[54] = locus YKR026C, strain gcn3, stronger effect = lower value
[55] = locus YKR091W, strain srl3, stronger effect = lower value
[56] = locus YLL001W, strain dnm1, stronger effect = lower value
[57] = locus YLL026W, stronger effect = lower value
[58] = locus YLL041C, strain sdh2, stronger effect = lower value
[59] = locus YLR027C, strain aat2, stronger effect = lower value
[60] = locus YLR113W, strain HOG1, stronger effect = lower value
[61] = locus YLR221C, strain rsa3, stronger effect = lower value
[62] = locus YLR258W, strain gsy2, stronger effect = lower value
[63] = locus YLR262C, strain YPT6 (second series), stronger effect = lower value
[64] = locus YLR320W, strain mms22, stronger effect = lower value
[65] = locus YLR342W, strain FKS1, stronger effect = lower value
[66] = locus YLR357W, strain rsc2, stronger effect = lower value
[67] = locus YLR370C, strain arc18, stronger effect = lower value
[68] = locus YLR384C, strain iki3, stronger effect = lower value
[69] = locus YML120C, strain ndi1, stronger effect = lower value
[70] = locus YMR058W, strain fet3, stronger effect = lower value
[71] = locus YMR125W, strain sto1, stronger effect = lower value
[72] = locus YMR129W, stronger effect = lower value
[73] = locus YMR205C, strain PFK2, stronger effect = lower value
[74] = locus YMR231W, strain pep5, stronger effect = lower value
[75] = locus YNL071W, strain lat1, stronger effect = lower value
[76] = locus YNL183C, strain NPR1, stronger effect = lower value
[77] = locus YNL209W, strain ssb2, stronger effect = lower value
[78] = locus YNL248C, strain rpa49, stronger effect = lower value
[79] = locus YNL322C, strain KRE1 (second series), stronger effect = lower value
[80] = locus YNR049C, strain mso1, stronger effect = lower value
[81] = locus YOR001W, strain rrp6, stronger effect = lower value
[82] = locus YOR070C, strain gyp1, stronger effect = lower value
[83] = locus YOR080W, strain dia2, stronger effect = lower value
[84] = locus YOR083W, strain WHI5, stronger effect = lower value
[85] = locus YOR106W, strain vam3, stronger effect = lower value
[86] = locus YOR231W, strain MKK1, stronger effect = lower value
[87] = locus YOR265W, strain rbl2, stronger effect = lower value
[88] = locus YOR270C, strain vph1, stronger effect = lower value
[89] = locus YOR290C, strain snf2, stronger effect = lower value
[90] = locus YPL051W, strain arl3, stronger effect = lower value
[91] = locus YPL078C, strain atp4, stronger effect = lower value
[92] = locus YPL106C, strain sse1, stronger effect = lower value
[93] = locus YPL240C, strain hsp82, stronger effect = lower value
[94] = locus YPL256C, strain CLN2, stronger effect = lower value

Measured: normalized growth

NC(=O)C(c1ccccc1)(c1ccccc1)C1CCN(CCc2ccc3c(c2)CCO3)C1 (stereo not given)
inactive: [1] 1.01 | [2] 1.02 | [3] 1.03 | [4] 1.01 | [5] 1.04 | [6] 1.02 | [7] 1.04 | [8] 0.976 | [9] 1.02 | [10] 1.03 | [11] 1.03 | [12] 1.02 | [13] 1.02 | [14] 1.02 | [15] 1.02 | [16] 1.03 | [17] 1.02 | [18] 1.04 | [19] 1.1 | [20] 1.03 | locus YDR195W, strain ref2 1.04 | [21] 1.02 | [22] 1.03 | [23] 1.01 | [24] 0.996 | [25] 1.03 | [26] 1.02 | [27] 1.01 | [28] 1.02 | [29] 1.04 | [30] 1.02 | [31] 1.04 | [32] 1.02 | [33] 1.02 | [34] 1.02 | [35] 1.01 | [36] 1.01 | [37] 1.02 | [38] 1.01 | [39] 1.03 | [40] 1.05 | [41] 1.05 | [42] 1 | [43] 1.01 | [44] 1.03 | [45] 0.986 | [46] 1.02 | [47] 0.999 | [48] 1.03 | [49] 1.04 | [50] 1.03 | [51] 1.02 | [52] 0.997 | [53] 1.02 | [54] 1.02 | [55] 1.02 | [56] 1.03 | [57] 1.02 | [58] 1.03 | [59] 1.03 | [60] 1.01 | [61] 1.02 | [62] 1.04 | [63] 1.08 | [64] 1.01 | [65] 1.02 | [66] 0.966 | [67] 1.01 | [68] 1.03 | [69] 1.01 | [70] 1.02 | [71] 1.01 | [72] 1.02 | [73] 1.03 | [74] 1.02 | [75] 1.01 | [76] 0.997 | [77] 1.02 | [78] 1.03 | [79] 1.04 | [80] 1.02 | [81] 1.03 | [82] 1.03 | [83] 1.01 | [84] 1 | [85] 1.01 | [86] 1.04 | [87] 1.05 | [88] 1.02 | [89] 1.08 | [90] 1.04 | [91] 1.01 | [92] 1.05 | [93] 1.03 | [94] 1.06

Nc1c(S(=O)(=O)O)cc(Nc2ccc(Nc3nc(Cl)nc(Nc4ccc(S(=O)(=O)O)cc4)n3)c(S(=O)(=O)O)c2)c2c1C(=O)c1ccccc1C2=O
inactive: locus YAL013W, strain DEP1, stronger effect = lower value 0.977 | locus YAL040C, strain CLN3, stronger effect = lower value 1.09 | locus YCL061C, strain MRC1 (second series), stronger effect = lower value 1.01 | locus YDR150W, strain NUM1, stronger effect = lower value 1.03 | locus YDR363W, strain ESC2, stronger effect = lower value 1.01 | locus YER002W, strain NOP16, stronger effect = lower value 1.03 | locus YGR078C, strain PAC10, stronger effect = lower value 1.04 | locus YMR307W, strain GAS1, stronger effect = lower value 1.05 | locus YNL128W, strain TEP1, stronger effect = lower value 1.03 | locus YNL175C, strain NOP13, stronger effect = lower value 1.03 | locus YNL197C, strain WHI3, stronger effect = lower value 1.04 | locus YNL224C, strain SQS1, stronger effect = lower value 1.04 | locus YNL322C, strain KRE1, stronger effect = lower value 1.01 | locus YOR083W, strain WHI5 (second series), stronger effect = lower value 1.04 | locus YPL241C, strain CIN2, stronger effect = lower value 1.02

CC(=O)O[C@H]1[C@@H]2[C@@H](OC(=O)Cc3ccccc3)[C@@H](C)C[C@]2(OC(C)=O)C(=O)/C(C)=C/[C@H]2[C@H](CC[C@@]13CO3)C2(C)C
inactive: [1] 0.975 | [2] 0.985 | [3] 0.986 | [4] 0.984 | [5] 1 | [6] 0.982 | [7] 0.976 | [8] 0.988 | [9] 0.983 | [10] 0.979 | [11] 0.989 | [12] 0.992 | [13] 0.991 | [14] 0.992 | [15] 0.976 | [16] 0.978 | [17] 0.985 | [18] 0.98 | [19] 0.85 | [20] 0.977 | locus YDR195W, strain ref2 1.01 | [21] 0.97 | [22] 0.934 | [23] 0.978 | [24] 0.84 | [25] 0.981 | [26] 0.987 | [27] 0.984 | [28] 0.989 | [29] 0.979 | [30] 0.992 | [31] 0.984 | [32] 0.977 | [33] 0.97 | [34] 0.958 | [35] 0.99 | [36] 0.99 | [37] 0.974 | [38] 0.926 | [39] 0.983 | [40] 0.988 | [41] 0.981 | [42] 0.958 | [43] 0.97 | [44] 0.977 | [45] 0.989 | [46] 0.969 | [47] 0.941 | [48] 0.993 | [49] 0.982 | [50] 0.981 | [51] 0.988 | [52] 0.963 | [53] 0.972 | [54] 0.982 | [55] 0.985 | [56] 0.98 | [57] 0.98 | [58] 0.97 | [59] 0.975 | [60] 0.966 | [61] 0.975 | [62] 0.986 | [63] 0.878 | [64] 0.971 | [65] 0.966 | [66] 1.03 | [67] 0.987 | [68] 0.983 | [69] 0.967 | [70] 0.98 | [71] 1 | [72] 0.989 | [73] 0.984 | [74] 0.993 | [76] 0.909 | [77] 0.989 | [78] 0.98 | [79] 0.981 | [80] 0.978 | [81] 0.955 | [82] 0.985 | [83] 0.974 | [84] 0.972 | [85] 0.951 | [86] 0.961 | [87] 0.983 | [88] 0.815 | [89] 0.929 | [90] 0.958 | [91] 0.978 | [92] 1 | [93] 0.966 | [94] 0.967
active: [75] 0.914
